This note sets out measurements from PubChem BioAssay.

The subject of assay [1] is Wnt5a (protein binding on small-molecule microarray). As to the kind of experiment: small molecules binding Wnt5a protein – biophysical, small-molecule microarray, 635/667 nm fluorescence, primary screen (AID 1142).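 Note: fluorescence read at 667 nm with signal to noise per printed feature.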 As to conditions: 635 nm fluorescence, higher = more signal.
Assay [2] can be described thus: ATP-based viability of Huh7 replicon cells – cell-based, CellTiter-Glo luminescence, basal, 48 h, cytotoxicity control for HCV replication inhibitor project, primary screen (AID 1143).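 Note: Huh7 hepatoma cells carrying a hepatitis C replication reporter with no stimulus; test concentration not given here.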 To be noted: higher = more signal, called active from +8 up or from −8 down.
Assay [3] is described as follows: Pseudomonas biofilm growth suppression – PAO1 strain, BacTiter-Glo luminescence, LB-PBS, primary screen (AID 1144). As to conditions: P. aeruginosa PAO1 biofilm, 12 h, higher = more signal.
Assay [4] can be described thus: basal CRE-LacZ reporter activity in PC12 – cell-based, unstimulated, primary screen (AID 1145). To be noted: no forskolin, luminescence, 4.5 h, higher = more signal, called active from +8 up or from −8 down.
A short description of assay [5]: forskolin-driven CRE-LacZ activity in PC12 – cell-based, CRE-LacZ reporter, forskolin-stimulated, primary screen (AID 1146).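 Note: PC12 cells with 6xCRE LacZ reporter stimulated by forskolin 10 µM; beta-galactosidase reporter signal reflecting CREB driven transcription.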 To be noted: luminescence, 4.5 h, higher = more signal, called active from +8 up or from −8 down.
Assay [6] addresses Streptavidin (Streptomyces avidinii) (UniProt P22629). As to the kind of experiment: compounds binding control protein streptavidin – biophysical, small-molecule microarray, 635/667 nm fluorescence, artefact control for SMM compound annotation, primary screen (AID 1147).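 Note: signal reflects streptavidin binding to arrayed compounds as a control protein.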 To be noted: higher = more signal.
A short description of assay [7]: probe aInhba binding on compound microarray – biochemical, small-molecule microarray, 635/667 nm fluorescence, primary screen (AID 1148).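 Note: score merges 667nm spot fluorescence with signal-to-noise for antibody binding to printed compounds.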 As to conditions: higher = more signal.
For assay [8], the target named is Torsin-1A (Homo sapiens) (UniProt O14656). Briefly: TOR1A wild-type binding on microarray – cell lysate, small-molecule microarray, lysate, 635/667 nm, primary screen (AID 1149). As to conditions: COS7 hTOR1A-WT lysate, 635 nm fluorescence, higher = more signal.
Chain of Torsin-1A (Homo sapiens) (O14656 whole entry, looked up): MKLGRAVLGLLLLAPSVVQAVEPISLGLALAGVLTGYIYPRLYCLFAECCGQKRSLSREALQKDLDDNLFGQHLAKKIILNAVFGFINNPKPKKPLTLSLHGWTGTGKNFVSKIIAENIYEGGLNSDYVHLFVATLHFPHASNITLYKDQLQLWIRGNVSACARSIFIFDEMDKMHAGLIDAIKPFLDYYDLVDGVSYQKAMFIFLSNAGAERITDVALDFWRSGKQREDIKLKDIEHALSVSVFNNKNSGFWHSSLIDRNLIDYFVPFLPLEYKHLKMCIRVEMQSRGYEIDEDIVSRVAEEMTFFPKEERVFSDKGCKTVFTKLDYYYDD
The target is the same in assay [9]. As to the kind of experiment: torsin A mutant lysate binding on microarrays – cell lysate, small-molecule microarray, COS7 lysate, 635/667 nm fluorescence, primary screen (AID 1150).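 Note: score pools 667 nm emission and signal to noise measuring lysate protein binding.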 To be noted: COS7 hTOR1A mutant lysate, 635 nm fluorescence, higher = more signal.
The subject of assay [10] is Sonic hedgehog protein (Shh). As to the kind of experiment: Sonic hedgehog microarray binding compounds – biochemical, small-molecule microarray, 635/667 nm fluorescence, primary screen (AID 1151).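 Note: Shh protein binding to compounds spotted on small-molecule microarray slides; score combines spot fluorescence intensity with signal-to-noise across triplicate slides.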 To be noted: 635 nm fluorescence, higher = more signal.
Assay [11] is described as follows: optical density shifts of acrAB sulA E. coli – strain DRC41, OD650, 48 h, E. coli filamentation inducer project, primary screen (AID 1152).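 Note: E. coli MC1000 strain DRC41 lacking acrAB efflux pump and sulA.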 To be noted: higher = more signal, called active from +8 up or from −8 down.
The nature of assay [12]: probe aLefty1 binding on compound microarray – biochemical, small-molecule microarray, 635/667 nm fluorescence, primary screen (AID 1153).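 Note: score merges spot fluorescence with signal-to-noise ratio from the scanned slide images.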 As to conditions: higher = more signal.
Assay [13] can be described thus: plasmodial surface anion channel blockers, osmotic lysis – cell-based, P. falciparum Indochina, OD700, 1 h, primary screen (AID 1154). As to conditions: P. falciparum Indochina infected RBC osmotic lysis, higher = more signal, called active from +8 up or from −8 down.
Assay [14] is described as follows: plasmodial surface anion channel blockers, osmotic lysis – cell-based, P. falciparum Indochina, OD700, 2 h, primary screen (AID 1155).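 Note: lysis reports solute entry through the parasite surface anion channel PSAC.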 As to conditions: P. falciparum Indochina infected erythrocytes, higher = more signal, called active from +8 up or from −8 down.
Assay [15] can be described thus: changes in parasitized red cell lysis, either direction – P. falciparum Indochina, OD700, 3 h, PSAC antagonist project, primary screen (AID 1156). As to conditions: P. falciparum-infected erythrocytes, osmotic lysis, higher = more signal, called active from +8 up or from −8 down.
Assay [16] is described as follows: plasmodial surface anion channel blockers, osmotic lysis – cell-based, P. falciparum Indochina, OD700, 18 h, primary screen (AID 1157). To be noted: P. falciparum Indochina infected erythrocytes, osmotic lysis OD700, 18 h; higher = more signal, called active from +8 up or from −8 down.
A short description of assay [17]: S6 kinase pathway phospho-S6 level changes – cell-based, A549, cytoblot, luminescence, serum-stimulated, primary screen (AID 1158).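 Note: serum-stimulated A549 lung adenocarcinoma cells; signal is phosphorylated S6 detected by cytoblot immunostaining with HRP secondary.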 To be noted: 5 h, higher = more signal.
For assay [18], the target named is NADPH oxidase 2 (Homo sapiens) (UniProt P04839). Briefly: compounds shifting NOX2 Amplex Red fluorescence – cell-based, HEK293-NOX2, PMA-stimulated, NOX inhibitor project, primary screen (AID 1159). Note: test concentration not given here. To be noted: 45 min, higher = more signal, called active from +8 up or from −8 down.
Chain of NADPH oxidase 2 (Homo sapiens) (P04839 whole entry, looked up): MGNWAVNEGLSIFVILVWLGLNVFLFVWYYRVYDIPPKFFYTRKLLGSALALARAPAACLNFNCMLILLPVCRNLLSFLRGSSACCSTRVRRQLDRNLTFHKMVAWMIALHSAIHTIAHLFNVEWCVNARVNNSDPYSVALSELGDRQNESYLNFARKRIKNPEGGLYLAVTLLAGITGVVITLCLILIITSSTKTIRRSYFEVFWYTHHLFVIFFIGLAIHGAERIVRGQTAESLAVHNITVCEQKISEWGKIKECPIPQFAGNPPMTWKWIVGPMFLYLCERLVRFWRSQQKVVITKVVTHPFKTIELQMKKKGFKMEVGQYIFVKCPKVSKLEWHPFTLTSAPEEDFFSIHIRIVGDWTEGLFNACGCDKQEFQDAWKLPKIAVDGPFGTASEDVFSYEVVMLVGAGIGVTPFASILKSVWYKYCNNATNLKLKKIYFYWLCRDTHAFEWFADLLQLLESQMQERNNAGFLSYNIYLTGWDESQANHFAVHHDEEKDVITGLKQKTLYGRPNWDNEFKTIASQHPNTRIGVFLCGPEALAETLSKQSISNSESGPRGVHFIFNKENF
For assay [19], the target named is NADPH oxidase 4 (Homo sapiens) (UniProt Q9NPH5). As to the kind of experiment: compounds shifting NOX4 Amplex Red fluorescence – cell-based, HEK293-NOX4, tetracycline-induced, NOX inhibitor project, primary screen (AID 1160). As to conditions: HEK293-NOX4, Amplex Red H2O2 fluorescence, 45 min; higher = more signal, called active from +8 up or from −8 down.
Chain of NADPH oxidase 4 (Homo sapiens) (Q9NPH5 whole entry, looked up): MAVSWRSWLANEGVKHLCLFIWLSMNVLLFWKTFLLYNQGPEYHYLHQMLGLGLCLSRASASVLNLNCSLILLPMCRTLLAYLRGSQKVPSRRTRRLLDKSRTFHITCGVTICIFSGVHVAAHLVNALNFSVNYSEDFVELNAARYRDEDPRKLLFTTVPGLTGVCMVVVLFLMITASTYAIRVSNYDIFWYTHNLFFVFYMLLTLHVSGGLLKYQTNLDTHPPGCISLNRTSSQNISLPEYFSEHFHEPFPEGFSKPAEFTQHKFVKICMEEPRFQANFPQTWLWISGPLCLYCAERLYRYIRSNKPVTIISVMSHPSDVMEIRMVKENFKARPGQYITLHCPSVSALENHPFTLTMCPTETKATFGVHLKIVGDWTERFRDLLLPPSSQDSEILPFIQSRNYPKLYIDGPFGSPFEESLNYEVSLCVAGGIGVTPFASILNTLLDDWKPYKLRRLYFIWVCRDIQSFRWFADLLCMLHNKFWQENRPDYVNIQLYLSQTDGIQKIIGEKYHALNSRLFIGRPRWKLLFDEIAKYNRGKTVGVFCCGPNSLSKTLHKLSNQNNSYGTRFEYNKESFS
In assay [20] the target is NADPH oxidase 5 (Homo sapiens) (UniProt Q96PH1). Briefly: compounds shifting NOX5 Amplex Red fluorescence – cell-based, HEK293-NOX5, NOX inhibitor project, primary screen (AID 1161). As to conditions: HEK293-NOX5, ionomycin, 45 min, higher = more signal.
Chain of NADPH oxidase 5 (Homo sapiens) (Q96PH1 whole entry, looked up): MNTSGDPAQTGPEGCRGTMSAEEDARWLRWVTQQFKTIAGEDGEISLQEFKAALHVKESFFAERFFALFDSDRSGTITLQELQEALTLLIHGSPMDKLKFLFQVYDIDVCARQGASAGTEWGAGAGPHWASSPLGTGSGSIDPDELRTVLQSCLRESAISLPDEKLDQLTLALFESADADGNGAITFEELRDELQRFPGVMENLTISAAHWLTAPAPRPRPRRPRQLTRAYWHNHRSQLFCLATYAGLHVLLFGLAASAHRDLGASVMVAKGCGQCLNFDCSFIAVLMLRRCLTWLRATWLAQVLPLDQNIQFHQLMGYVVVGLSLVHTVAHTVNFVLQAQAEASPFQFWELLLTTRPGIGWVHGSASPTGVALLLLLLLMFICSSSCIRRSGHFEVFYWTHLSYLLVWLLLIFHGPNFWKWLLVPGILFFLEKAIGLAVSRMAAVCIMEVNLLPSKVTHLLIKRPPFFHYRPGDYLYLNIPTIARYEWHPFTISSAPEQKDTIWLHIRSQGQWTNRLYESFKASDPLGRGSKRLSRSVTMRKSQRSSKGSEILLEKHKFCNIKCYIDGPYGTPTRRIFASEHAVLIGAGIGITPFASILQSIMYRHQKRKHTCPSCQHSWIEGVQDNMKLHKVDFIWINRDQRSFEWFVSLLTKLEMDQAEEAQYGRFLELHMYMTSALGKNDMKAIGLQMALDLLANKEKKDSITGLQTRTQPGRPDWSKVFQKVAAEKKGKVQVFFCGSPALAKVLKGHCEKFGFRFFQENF

Activity calls are given as the source filed them. Unless noted, the rule behind the calls is not given here.

Chain of Streptavidin (Streptomyces avidinii) (P22629 whole entry, looked up): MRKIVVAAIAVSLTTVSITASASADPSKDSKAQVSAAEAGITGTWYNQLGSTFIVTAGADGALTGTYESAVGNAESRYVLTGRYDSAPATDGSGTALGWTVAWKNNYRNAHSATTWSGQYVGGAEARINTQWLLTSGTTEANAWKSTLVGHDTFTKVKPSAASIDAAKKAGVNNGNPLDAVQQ

Turning to `COCCn1c(C(=O)N2CCCC2)cc2c1C[C@H]1CN(C(=O)c3ccccc3)[C@@](Cc3ccccc3)(C(=O)OC)[C@@H]21`, the composite z-score was 0.576 in [1]; 0.393 in assay [6]; 0.679 in assay [7]; 0.22 in the assay with Torsin-1A (Homo sapiens) [8]; 1.18 in the assay with Torsin-1A (Homo sapiens) [9]; -0.193 in [10]. In addition, the composite z-score in [12] is 1.46. The z-score was -1.01 (inactive) in assay [2]; -0.784 (inactive) in assay [3]; -0.182 (inactive) in assay [4]; -0.034 (inactive) in assay [5]; -0.91 (inactive) in assay [11]; 1.46 (inactive) in assay [13]. In addition, the z-score in [14] was 0.103 (inactive); in assay [15] it was 1.98 (inactive); in assay [16], 1.01 (inactive); in [17], 1.09; in assay [18], 0.582 (inactive); in assay [19] it was -0.6 (inactive). In addition, in assay [20], the z-score is -3.94.

Take `CCCC[C@@H]1C[C@H]1[C@@H](NC(=O)c1ccc(C(F)(F)F)cc1)c1ccc(C(=O)OC)cc1`: the composite z-score in assay [1] is 1.16; in assay [6], 1.59; in assay [7], -0.0092; with Torsin-1A (Homo sapiens) [8], 3.21; with Torsin-1A (Homo sapiens) [9], 3.93; in assay [10], 1.91. Moreover, the composite z-score in assay [12] was 0.375. The z-score is -2.9 (inactive) in [2]; 0.164 (inactive) in [3]; 0.583 (inactive) in assay [4]; -0.269 (inactive) in assay [5]; -0.499 (inactive) in assay [11]; 8.27 (active) in assay [13]. The z-score in assay [14] was 0.851 (inactive); in assay [15], 0.512 (inactive); in assay [16], 0.422 (inactive); in assay [17] it was -0.0327; in [18] it was -0.628 (inactive); in [19], 0.497 (inactive). For the same compound, the z-score in [20] was found to be 1.03.

Turning to `CCCCN1CC=CC23O[C@@H]4C=CCOC(=O)[C@@H]4[C@H]2C(=O)N(CCO)[C@@H]3C1=O` (stereo not given in full), the composite z-score in assay [1] is -0.477; in [6] it was -0.94; in [7], 0.059; in the assay with Torsin-1A (Homo sapiens) [8], 0.0805; in the assay with Torsin-1A (Homo sapiens) [9], -0.243; in [10], -0.858. In assay [12], this compound showed a composite z-score of 0.175. Further, the z-score in [2] is -0.238 (inactive); in assay [3], 1.1 (inactive); in [4] it was 0.0605 (inactive); in assay [5], 0.113 (inactive); in [11] it was -0.492 (inactive); in assay [13], -0.366 (inactive). Also, the z-score in [14] was 0.574 (inactive); in assay [15], 0.349 (inactive); in assay [16], 0.381 (inactive); in assay [17], -0.415; in [18] it was 1.51 (inactive); in assay [19], 1.08 (inactive). Further, the z-score in assay [20] stood at 0.669.

`CC(C)C(=C=CC[C@@H](O)c1ccccc1OCCO)C[C@@H](O)c1cc(Cl)cc(Cl)c1O`: the composite z-score in [1] worked out at 0.532; in assay [6], 1.05; in [7] it was 0.0622; with Torsin-1A (Homo sapiens) [8], 1.44; with Torsin-1A (Homo sapiens) [9] it was 0.86; in assay [10], 2.11. The compound also returned a composite z-score in assay [12] of 0.0004. Further, the z-score in [2] was -3.43 (inactive); in assay [3] it was 0.519 (inactive); in assay [4], 3.25 (inactive); in [5] it was 0.266 (inactive); in assay [11] it was -0.701 (inactive); in assay [13], 22.2 (active). Further, the z-score in assay [14] was 5.74 (inactive); in assay [15] it was -0.0473 (inactive); in [16] it was 1.56 (inactive); in [17] it was -0.844; in assay [18] it was -1.79 (inactive); in assay [19] it was -1.46 (inactive). The z-score in assay [20] was -1.8.

As to `C=CCC(OC(C)=O)[C@@H]1[C@@H](N(Cc2cccc3ccccc23)C(=O)c2ccc(-c3ccccc3)cc2)c2cc(OCCCO)ccc2N1C(=O)c1ccc2ccccc2n1` (stereo not given in full), the composite z-score in [1] was -0.133; in assay [6], 0.582; in [7], 0.195; with Torsin-1A (Homo sapiens) [8], 0.178; with Torsin-1A (Homo sapiens) [9] it was 0.309; in assay [10], 0.664. The same compound registered a composite z-score in [12] of 0.123. In addition, the z-score is -0.205 (inactive) in assay [2]; 0.409 (inactive) in assay [3]; 0.106 (inactive) in assay [4]; 0.481 (inactive) in [5]; -0.688 (inactive) in [11]; 0.0025 (inactive) in assay [13]. Also, the z-score is -0.232 (inactive) in assay [14]; -0.44 (inactive) in assay [15]; -0.0821 (inactive) in [16]; 1.14 in assay [17]; -0.0242 (inactive) in [18]; 1.04 (inactive) in assay [19]. Besides, the z-score in assay [20] stood at 1.48.
